{"source": "PubChem BioAssay (NCATS)", "note": "Records with an inconclusive call do not appear. Activity calls are given as the source filed them. Unless noted, calls come from the whole dose curve; as a rule, active = well fitted curve in the direction sought with a large enough effect in the repeat runs; inconclusive = weak or mixed curves; inactive = no such curve, though single readings can be large; an effect the other way counts as inactive or inconclusive. Potency is the fitted concentration of half-maximal effect."}
{"biological_target": "Cytochrome P450 2C9 (Homo sapiens) (UniProt P11712)", "sequence (P11712 whole entry, looked up)": "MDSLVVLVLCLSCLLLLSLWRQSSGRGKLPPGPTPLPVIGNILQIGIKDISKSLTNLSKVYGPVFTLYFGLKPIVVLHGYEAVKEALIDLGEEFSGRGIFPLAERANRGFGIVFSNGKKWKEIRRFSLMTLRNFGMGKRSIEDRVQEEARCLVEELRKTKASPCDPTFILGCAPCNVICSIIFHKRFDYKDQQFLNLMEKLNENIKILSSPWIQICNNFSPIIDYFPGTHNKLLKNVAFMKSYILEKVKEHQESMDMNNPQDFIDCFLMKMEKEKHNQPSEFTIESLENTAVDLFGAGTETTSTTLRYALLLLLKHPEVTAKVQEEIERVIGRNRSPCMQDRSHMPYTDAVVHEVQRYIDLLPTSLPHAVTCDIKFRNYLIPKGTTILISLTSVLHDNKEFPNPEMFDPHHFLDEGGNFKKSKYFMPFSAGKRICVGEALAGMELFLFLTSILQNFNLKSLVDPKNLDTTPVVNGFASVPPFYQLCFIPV", "assay": "Cytochrome P450 family 2 subfamily C member 9 (CYP2C9) small molecule antagonists: luciferase biochemical (cell-free) qHTS assay (AID 1645842); note: nearly all actives have a fitted effect of over 55% in size", "conditions": "P450-Glo CYP2C9 enzyme assay, luciferin luminescence; series mostly up to 57.4 µM", "outline": "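P450-Glo CYP2C9 system: proluciferin substrate with enzyme in mix containing 0.4% BSA, 10 min at room temperature, then NADPH regeneration solution added and incubated 1 h at 37C. Detection reagent stopped reaction; luminescence read after 20 min as RLU.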"}
{"smiles": "C[C@H](Oc1ccc(S(C)(=O)=O)cc1C(=O)N1CCN(c2ncc(C(F)(F)F)cc2F)CC1)C(F)(F)F", "Potency": "6.74 µM (active)"}
{"smiles": "O=C(Nc1c(-c2cccs2)nc2ccccn12)c1ccc(Cl)cc1", "Potency": "15.1 µM (active)"}
{"smiles": "CC(C)(C)Nc1nc(Nc2ccc(C(N)=O)cc2)cc(N)c1C#N", "Potency": "3.38 µM (active)"}
{"smiles": "O=S(=O)(c1ccccc1)c1cnc2c(N3CCNCC3)cccc2c1", "Potency": "0.338 µM (active)"}
{"smiles": "CCCC1(c2ccccc2)NC(=O)N(CC(=O)N(C)Cc2c(F)cccc2Cl)C1=O", "note": "(configuration not stated)", "Potency": "12 µM (active)"}
{"smiles": "Cc1cc(N2CCN([C@@H]3CN[C@H](C(=O)N4CCSC4)C3)CC2)n(-c2ccccc2)n1", "Potency": "inactive"}
{"smiles": "CC(C)S(=O)(=O)NC[C@H](C)c1ccc(NC(=O)c2cc(F)cc(F)c2)cc1", "Potency": "7.56 µM (active)"}
{"smiles": "C[C@@H]1CCN(C(=O)N2CCCC2)C[C@@H]1N(C)c1ncnc2[nH]ccc12", "Potency": "inactive"}
{"smiles": "Cc1nc(Nc2n[nH]c3c2CN(C(=O)NC(CN(C)C)c2ccccc2)C3(C)C)c2sccc2n1", "note": "(configuration not stated)", "Potency": "13.5 µM (active)"}
{"smiles": "O=C(Nc1ccc(Cl)cc1F)c1ccccc1O", "Potency": "9.52 µM (active)"}
{"smiles": "O=C(CSc1nc2c(c(=O)n1-c1ccccc1)SCC2)Nc1ccc(-c2ccccc2)cn1", "Potency": "0.379 µM (active)"}
{"smiles": "O=C(NCc1ccc(F)cc1)C(=O)c1c[nH]c2ccccc12", "Potency": "1.9 µM (active)"}
{"smiles": "COc1ccc(C2=N[C@@H](c3ccc(Cl)cc3)[C@@H](c3ccc(Cl)cc3)N2C(=O)N2CCNC(=O)C2)c(OC(C)C)c1", "Potency": "inactive"}
{"smiles": "N#Cc1c(Oc2ccc(F)c(NC(=O)Cc3cccc(C(F)(F)F)c3)c2)ccc2nc(NC(=O)C3CC3)sc12", "Potency": "0.338 µM (active)"}
{"smiles": "COc1ccccc1NC(=O)OCC1CCN(C(=O)OC(C)(C)C)CC1", "Potency": "inactive"}
{"smiles": "COC(=O)N[C@@H](C)CNc1nccc(-c2cn(C(C)C)nc2-c2cc(Cl)cc(NS(C)(=O)=O)c2F)n1", "Potency": "inactive"}
{"smiles": "CCOC(=O)c1sc(NC(=O)[C@H](C(C)C)n2c(=O)[nH]c3ccccc3c2=O)nc1C", "Potency": "4.77 µM (active)"}
{"smiles": "CC(C)(C)NC(=O)[C@@H](c1cccnc1)N(C(=O)c1ccco1)c1ccc(C(C)(C)C)cc1", "Potency": "5.35 µM (active)"}
{"smiles": "CC(C)c1nnc(-c2ccc(-c3ccccc3)nc2)n1-c1cccc2nonc12", "Potency": "13.5 µM (active)"}
{"smiles": "CNS(=O)(=O)c1ccccc1Nc1nc(Nc2ccc(N3CCN(C)CC3)cc2OC)ncc1Cl", "Potency": "3.38 µM (active)"}
{"smiles": "CC(=O)N1CCN(Cc2ccc([C@H](C)Nc3nccc(N4C(=O)OC[C@@H]4C(C)C)n3)cc2)CC1", "Potency": "23.9 µM (active)"}
{"smiles": "COc1ccc2cc(C(C)C(=O)Oc3ccc(C(N)=S)cc3)ccc2c1", "note": "(configuration not stated)", "Potency": "21.3 µM (active)"}
{"smiles": "CC[C@H](CO)Nc1nc(NCc2ccc(-c3ccccn3)cc2)c2ncn(C(C)C)c2n1", "Potency": "0.19 µM (active)"}
{"smiles": "Cc1noc(=O)c2ccc(NC(=O)C(O)(CC(C)(C)c3cccc4c3OCC4)C(F)(F)F)cc12", "note": "(configuration not stated)", "Potency": "inactive"}
{"smiles": "O=C(NCC(O)CO)c1ccncc1Nc1ccc(I)cc1F", "note": "(configuration not stated)", "Potency": "16.9 µM (active)"}
{"smiles": "Cc1nc2ccc(Oc3ccc(F)cc3)cc2c(=O)n1C[C@H]1CCCN(C(C)C)C1", "Potency": "inactive"}
{"smiles": "CC(=O)NCC(=O)N1C2CCC1c1cc(Nc3ncc(C(F)(F)F)c(NC4CCC4)n3)ccc12", "note": "(configuration not stated)", "Potency": "9.52 µM (active)"}
{"smiles": "Cc1cc2c(F)c(Oc3ncnn4cc(OCC(C)O)c(C)c34)ccc2[nH]1", "note": "(configuration not stated)", "Potency": "12 µM (active)"}
{"smiles": "C=CC(=O)Nc1cc(Nc2ncc(Cl)c(-c3c[nH]c4ccccc34)n2)c(OC)cc1N(C)CCN(C)C", "Potency": "9.52 µM (active)"}
{"smiles": "COc1cc(Br)c(Nc2nc(-c3c(C)nc4ncccn34)cs2)c(Br)c1", "Potency": "8.49 µM (active)"}
{"smiles": "O=C(NCc1ccc(S(=O)(=O)c2cc(F)cc(F)c2)cc1)c1ccc2nccn2c1", "Potency": "inactive"}
{"test_system": "not listed separately", "assay": "Primary qHTS for inhibitors of nuclear receptor binding SET domain protein 2 (NSD2) in an isogenic RCH-ACV NSD2 p.E1099K mutant (9B) (AID 1645876; active = well fitted curve in the direction sought with a large enough effect; an effect the other way counts as inactive or inconclusive; note: nearly all actives have a fitted effect of over 70% in size)", "conditions": "RCH-ACV NSD2 E1099K (9B) viability, CellTiter-Glo, 72 h; series mostly up to 44.9 µM"}
{"smiles": "O=C(Nc1c(-c2cccs2)nc2ccccn12)c1ccc(Cl)cc1", "Potency": "inactive"}
{"smiles": "CC(C)(C)Nc1nc(Nc2ccc(C(N)=O)cc2)cc(N)c1C#N", "Potency": "3.65 µM (active)"}
{"smiles": "COc1ccc(C2(O)CCC(N3CC[C@@H](NC(=O)CNC(=O)c4cccc(C(F)(F)F)c4)C3)CC2)cn1", "note": "(some centres not stated)", "Potency": "inactive"}
{"smiles": "CCCC1(c2ccccc2)NC(=O)N(CC(=O)N(C)Cc2c(F)cccc2Cl)C1=O", "note": "(configuration not stated)", "Potency": "inactive"}
{"smiles": "CC(C)S(=O)(=O)NC[C@H](C)c1ccc(NC(=O)c2cc(F)cc(F)c2)cc1", "Potency": "inactive"}
{"smiles": "Cc1nc(Nc2n[nH]c3c2CN(C(=O)NC(CN(C)C)c2ccccc2)C3(C)C)c2sccc2n1", "note": "(configuration not stated)", "Potency": "0.0065 µM (active)"}
{"smiles": "O=C(CSc1nc2c(c(=O)n1-c1ccccc1)SCC2)Nc1ccc(-c2ccccc2)cn1", "Potency": "0.0365 µM (active)"}
{"smiles": "COc1ccc(C2=N[C@@H](c3ccc(Cl)cc3)[C@@H](c3ccc(Cl)cc3)N2C(=O)N2CCNC(=O)C2)c(OC(C)C)c1", "Potency": "3.65 µM (active)"}
{"smiles": "N#Cc1c(Oc2ccc(F)c(NC(=O)Cc3cccc(C(F)(F)F)c3)c2)ccc2nc(NC(=O)C3CC3)sc12", "Potency": "0.578 µM (active)"}
{"smiles": "COc1ccccc1NC(=O)OCC1CCN(C(=O)OC(C)(C)C)CC1", "Potency": "inactive"}
{"smiles": "COC(=O)N[C@@H](C)CNc1nccc(-c2cn(C(C)C)nc2-c2cc(Cl)cc(NS(C)(=O)=O)c2F)n1", "Potency": "inactive"}
{"smiles": "CNC(=O)c1ccccc1Nc1nc(Nc2ccc(N3CCNCC3)cc2)ncc1Cl", "Potency": "0.103 µM (active)"}
{"smiles": "CC(C)c1nnc(-c2ccc(-c3ccccc3)nc2)n1-c1cccc2nonc12", "Potency": "inactive"}
{"smiles": "CNS(=O)(=O)c1ccccc1Nc1nc(Nc2ccc(N3CCN(C)CC3)cc2OC)ncc1Cl", "Potency": "0.578 µM (active)"}
{"smiles": "CC(=O)N1CCN(Cc2ccc([C@H](C)Nc3nccc(N4C(=O)OC[C@@H]4C(C)C)n3)cc2)CC1", "Potency": "inactive"}
{"smiles": "COc1ccc2cc(C(C)C(=O)Oc3ccc(C(N)=S)cc3)ccc2c1", "note": "(configuration not stated)", "Potency": "inactive"}
{"smiles": "CC[C@H](CO)Nc1nc(NCc2ccc(-c3ccccn3)cc2)c2ncn(C(C)C)c2n1", "Potency": "0.459 µM (active)"}
{"smiles": "CC(=O)NCC(=O)N1C2CCC1c1cc(Nc3ncc(C(F)(F)F)c(NC4CCC4)n3)ccc12", "note": "(configuration not stated)", "Potency": "0.0728 µM (active)"}
{"smiles": "Cc1cc2c(F)c(Oc3ncnn4cc(OCC(C)O)c(C)c34)ccc2[nH]1", "note": "(configuration not stated)", "Potency": "4.09 µM (active)"}
{"smiles": "COc1cc(Br)c(Nc2nc(-c3c(C)nc4ncccn34)cs2)c(Br)c1", "Potency": "1.45 µM (active)"}
{"smiles": "O=C(NCc1ccc(S(=O)(=O)c2cc(F)cc(F)c2)cc1)c1ccc2nccn2c1", "Potency": "inactive"}
